The text below walks through data of PubChem BioAssay (NCI).

Some test systems named below: SK-MEL-2 melanoma; EKVX NSCLC; SN12C renal; UO-31 renal; TK-10 renal; ACHN renal; CAKI-1 renal; A498 renal; CCRF-CEM leukemia; MOLT-4 leukemia; RPMI-8226 leukemia; OVCAR-8 ovarian; OVCAR-5 ovarian; OVCAR-4 ovarian; SK-OV-3 ovarian; IGROV1 ovarian; OVCAR-3 ovarian; HS 578T breast; NCI/ADR-RES ovarian.
Assay in all cases: NCI-60 one-dose screen, 48 h (100 = growth as untreated, 0 = no growth, -100 = all killed)
Common to all, as to conditions: 10 µM unless noted

This is part of a sample that, as a whole, favours compounds with a hit. Of some 83,000 tested, about 20% had one in any assay.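 Percent growth is the endpoint: 0 to 100 indicates growth inhibition (40 means 60% inhibition), 0 means no net growth, and negative values indicate cell death.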 Values without a mark were called inactive. The source made the active and inactive calls. Rule for the calls: active = growth percent below 10; inactive = the rest.

As to `NC(=S)N/N=C/Cc1ccccc1`, the growth with SK-MEL-2 melanoma is 106%; in the assay on EKVX NSCLC it was 89.1%; in the assay on SN12C renal it was 102%; in the assay on UO-31 renal it was 64.4%; with TK-10 renal, 107%; with ACHN renal, 102%. In addition, the growth was 116% with CAKI-1 renal; 99.8% in the assay on A498 renal; 69.9% with CCRF-CEM leukemia; 78.7% in the assay on MOLT-4 leukemia; 88.3% with RPMI-8226 leukemia; 84.3% in the assay on OVCAR-8 ovarian. The growth with OVCAR-5 ovarian is 120%; with OVCAR-4 ovarian, 65.5%; in the assay on SK-OV-3 ovarian it was 111%; with IGROV1 ovarian, 79%; in the assay with OVCAR-3 ovarian it was 109%; in the assay with HS 578T breast, 103%. In the assay on NCI/ADR-RES ovarian, the growth was 83.7%.
As to `O=C1/C(=C\c2cccnc2)SC(=S)N1CCc1ccc(O)cc1`, the growth in the assay on SK-MEL-2 melanoma is 66.5%; with EKVX NSCLC it was 64.7%; in the assay with SN12C renal it was 18.4%; in the assay on UO-31 renal, 37.4%; with TK-10 renal it was 38.5%; in the assay on ACHN renal it was 29.4%. Further, the growth with CAKI-1 renal was 30.5%; in the assay with A498 renal, 85.1%; with CCRF-CEM leukemia it was 23.9%; in the assay with MOLT-4 leukemia, 68.6%; in the assay on RPMI-8226 leukemia it was 16.7%; in the assay with OVCAR-8 ovarian, 62.6%. In addition, the growth with OVCAR-5 ovarian is 58.8%; in the assay with OVCAR-4 ovarian, 64%; in the assay with SK-OV-3 ovarian, 96.4%; with IGROV1 ovarian, 62.9%; in the assay with OVCAR-3 ovarian, 35.7%; in the assay with HS 578T breast, 74.7%. Further, in the assay on NCI/ADR-RES ovarian, the growth is 47.9%.
For the compound `Cc1ccc(Nc2ccc(Nc3ccc(C)cc3)c3c2C(=O)c2cccc(O)c2C3=O)cc1`, the growth in the assay on SK-MEL-2 melanoma is 65.5%; in the assay with EKVX NSCLC, 91.6%; in the assay with SN12C renal it was 98%; in the assay with UO-31 renal, 64.7%; with TK-10 renal it was 137%; in the assay with ACHN renal it was 91%. In addition, the growth with CAKI-1 renal was 104%; in the assay on A498 renal it was 116%; with CCRF-CEM leukemia, 93.2%; with MOLT-4 leukemia it was 104%; with RPMI-8226 leukemia, 88.7%; in the assay on OVCAR-8 ovarian it was 97.8%. In addition, the growth was 82.1% in the assay with OVCAR-5 ovarian; 105% with OVCAR-4 ovarian; 87.5% in the assay with SK-OV-3 ovarian; -12.9% (active) in the assay with IGROV1 ovarian; 99% in the assay on HS 578T breast; 99.8% with NCI/ADR-RES ovarian.
As for `CCc1ccccc1NC(=O)/C(C#N)=C/c1ccc(OC)cc1`, the growth with SK-MEL-2 melanoma was 104%; in the assay with EKVX NSCLC it was 92.7%; with SN12C renal, 94%; in the assay on UO-31 renal, 80.5%; in the assay with TK-10 renal, 115%; with ACHN renal it was 97.4%. The growth in the assay on CAKI-1 renal is 103%; in the assay on A498 renal, 100%; with CCRF-CEM leukemia, 84.7%; with MOLT-4 leukemia, 87.3%; in the assay with RPMI-8226 leukemia it was 91%; in the assay with OVCAR-8 ovarian, 89.5%. Moreover, the growth in the assay with OVCAR-5 ovarian was 100%; with OVCAR-4 ovarian, 94.3%; with SK-OV-3 ovarian, 105%; with IGROV1 ovarian, 115%; in the assay on HS 578T breast, 92.6%.
As to `Cc1cc(/C=C\c2ccc3ccccc3[n+]2C)c(O)c2ncccc12`, the growth in the assay with SK-MEL-2 melanoma is 35.9%; with EKVX NSCLC, 18.7%; in the assay with SN12C renal it was 3.73% (active); in the assay on UO-31 renal, 16.8%; in the assay on TK-10 renal, 23.2%; in the assay on ACHN renal it was 6.11% (active). Besides, the growth in the assay on CAKI-1 renal was -0.345% (active); in the assay on A498 renal, 30.5%; with CCRF-CEM leukemia it was 25.6%; in the assay with MOLT-4 leukemia it was 0.695% (active); with RPMI-8226 leukemia, 14%; with OVCAR-8 ovarian, 6.2% (active). Also, the growth with OVCAR-5 ovarian is 23.9%; in the assay on OVCAR-4 ovarian it was 7.86% (active); in the assay on SK-OV-3 ovarian it was 20.9%; in the assay on IGROV1 ovarian, -1.34% (active); in the assay with OVCAR-3 ovarian, 25.8%; in the assay on HS 578T breast it was 32.9%. Moreover, the growth in the assay on NCI/ADR-RES ovarian is 32.4%.
In the case of `CC(C)C(=O)Nc1n[nH]c2cc(-c3cccc(NS(=O)(=O)C4CC4)c3)ccc12`, the growth in the assay on SK-MEL-2 melanoma was 78%; in the assay with EKVX NSCLC it was 71.7%; in the assay with SN12C renal, 77.7%; in the assay with UO-31 renal, 56.7%; in the assay on TK-10 renal, 94.9%; with ACHN renal, 70%. Further, the growth in the assay with CAKI-1 renal is 71.2%; in the assay with A498 renal it was 100%; in the assay on CCRF-CEM leukemia, 72.4%; with MOLT-4 leukemia it was 57.8%; in the assay on RPMI-8226 leukemia, 66.1%; in the assay on OVCAR-8 ovarian it was 82.2%. Also, the growth was 87.4% in the assay on OVCAR-5 ovarian; 52.8% in the assay with OVCAR-4 ovarian; 62.3% in the assay on SK-OV-3 ovarian; 64.6% with IGROV1 ovarian; 77.7% with HS 578T breast; 98.1% with NCI/ADR-RES ovarian.
On to `Cc1nc2ccccc2n1CC1NC(=O)NC1=O` (stereo unspecified), for which the growth with SK-MEL-2 melanoma was 104%; in the assay on EKVX NSCLC it was 97.9%; in the assay with SN12C renal it was 97.7%; in the assay on UO-31 renal, 94.7%; in the assay on TK-10 renal it was 102%; in the assay on ACHN renal it was 102%. In addition, the growth in the assay with CAKI-1 renal is 96%; in the assay on A498 renal, 88.8%; in the assay with CCRF-CEM leukemia, 107%; in the assay on MOLT-4 leukemia, 96%; in the assay with RPMI-8226 leukemia, 106%; in the assay with OVCAR-8 ovarian, 96.4%. The growth was 99.3% in the assay on OVCAR-5 ovarian; 102% in the assay on OVCAR-4 ovarian; 95.9% in the assay with SK-OV-3 ovarian; 104% in the assay with IGROV1 ovarian; 102% in the assay on HS 578T breast; 107% with NCI/ADR-RES ovarian.
As for `O=C(Nc1ccc(Cl)cc1)Nc1ccc(Cl)c(C(F)(F)F)c1`, the growth in the assay with SK-MEL-2 melanoma is 3.63% (active); in the assay with EKVX NSCLC, -3.9% (active); in the assay on SN12C renal, 6.93% (active); with UO-31 renal it was 18.5%; in the assay with TK-10 renal, 18.1%; in the assay with ACHN renal, 0.165% (active). The growth in the assay on CAKI-1 renal is 8.5% (active); in the assay on A498 renal it was -7.36% (active); with CCRF-CEM leukemia it was -27.6% (active); in the assay on MOLT-4 leukemia, -9.08% (active); with RPMI-8226 leukemia, -32.9% (active); in the assay with OVCAR-8 ovarian it was 19.9%. The growth is 1.37% (active) with OVCAR-5 ovarian; 30.6% in the assay on OVCAR-4 ovarian; -27.1% (active) with SK-OV-3 ovarian; 29.8% in the assay on IGROV1 ovarian; 19.7% in the assay on HS 578T breast; -37.1% (active) in the assay on NCI/ADR-RES ovarian.
